From PubChem BioAssay (Tox21)
“And” between values parts separate entries of the source, which are not always exact repeats. Equal entries are not always repeated. Records with an inconclusive call do not appear. Entries that show only a call come without a potency. More than one record can exist for a structure, and the calls need not agree. The source made the active and inactive calls. Unless noted, calls come from the whole dose curve; as a rule, active = well fitted curve in the direction sought with a large enough effect in the repeat runs; inconclusive = weak or mixed curves; inactive = no such curve, though single readings can be large; an effect the other way counts as inactive or inconclusive.

Key:
[1] = qHTS assay to identify small molecule antagonists of the estrogen receptor alpha (ER-alpha) signaling pathway - cell viability counter screen (AID 743074; calls by dose curve;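 note: HEK293 cells carrying ER-alpha-UAS-bla reporter stimulated with 17beta-estradiol; nearly all actives have a fitted effect of over 45% in size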); settings: ERalpha-bla HEK293 viability, CellTiter-Glo luminescence, 18 h; series mostly up to 69.4 µM
[2] = qHTS assay to identify small molecule antagonists of the estrogen receptor alpha (ER-alpha) signaling pathway using the BG1 cell line - cell viability counter screen (AID 743081); settings: BG1Luc4E2 viability, CellTiter-Fluor, 22 h; series mostly up to 70.3 µM;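 note: compound given together with 17beta-estradiol as the ER stimulus; nearly all actives have a fitted effect of over 45% in size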
Aromatase (Homo sapiens) = Aromatase (Homo sapiens) (UniProt P11511); assay: qHTS assay to identify aromatase inhibitors (AID 743083); settings: MCF-7 aro ERE, testosterone-driven ERE luciferase, 24 h; series mostly up to 70.3 µM; note: nearly all actives have a fitted effect of over 55% in size; note: potency is the fitted concentration of half-maximal effect
Aromatase (Homo sapiens), sequence (P11511 whole entry, looked up): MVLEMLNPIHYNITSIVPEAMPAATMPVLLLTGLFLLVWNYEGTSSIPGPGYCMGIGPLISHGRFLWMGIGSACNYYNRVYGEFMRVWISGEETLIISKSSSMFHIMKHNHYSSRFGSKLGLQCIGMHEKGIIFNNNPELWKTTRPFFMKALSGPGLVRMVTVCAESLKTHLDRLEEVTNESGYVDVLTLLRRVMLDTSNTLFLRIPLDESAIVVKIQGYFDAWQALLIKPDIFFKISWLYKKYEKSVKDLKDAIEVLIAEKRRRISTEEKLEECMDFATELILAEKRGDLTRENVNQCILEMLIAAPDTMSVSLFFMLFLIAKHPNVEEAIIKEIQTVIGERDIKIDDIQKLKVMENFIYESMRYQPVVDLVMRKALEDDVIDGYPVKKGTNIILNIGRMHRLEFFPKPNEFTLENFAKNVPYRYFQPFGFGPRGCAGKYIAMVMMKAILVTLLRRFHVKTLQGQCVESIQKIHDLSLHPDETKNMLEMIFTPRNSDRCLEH

[3] = qHTS assay to identify aromatase inhibitors - cell viability counter screen (AID 743084); settings: MCF-7 aro ERE viability, CellTiter-Fluor, 24 h; series mostly up to 70.3 µM;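 note: cells stimulated with testosterone during compound exposure; nearly all actives have a fitted effect of over 55% in size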
[4] = biological target: Aryl hydrocarbon receptor (Homo sapiens) (UniProt P35869); assay: qHTS assay to identify small molecule that activate the aryl hydrocarbon receptor (AhR) signaling pathway (AID 743085); settings: HepG2 AhR-luc (HG2L7.5c1), luciferase, 24 h; series mostly up to 70.3 µM;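 note: HG2L7.5c1 human HepG2 liver cells with stably integrated DRE-driven firefly reporter; nearly all actives have a fitted effect of over 15% in size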
Aryl hydrocarbon receptor (Homo sapiens), sequence (P35869 whole entry, looked up): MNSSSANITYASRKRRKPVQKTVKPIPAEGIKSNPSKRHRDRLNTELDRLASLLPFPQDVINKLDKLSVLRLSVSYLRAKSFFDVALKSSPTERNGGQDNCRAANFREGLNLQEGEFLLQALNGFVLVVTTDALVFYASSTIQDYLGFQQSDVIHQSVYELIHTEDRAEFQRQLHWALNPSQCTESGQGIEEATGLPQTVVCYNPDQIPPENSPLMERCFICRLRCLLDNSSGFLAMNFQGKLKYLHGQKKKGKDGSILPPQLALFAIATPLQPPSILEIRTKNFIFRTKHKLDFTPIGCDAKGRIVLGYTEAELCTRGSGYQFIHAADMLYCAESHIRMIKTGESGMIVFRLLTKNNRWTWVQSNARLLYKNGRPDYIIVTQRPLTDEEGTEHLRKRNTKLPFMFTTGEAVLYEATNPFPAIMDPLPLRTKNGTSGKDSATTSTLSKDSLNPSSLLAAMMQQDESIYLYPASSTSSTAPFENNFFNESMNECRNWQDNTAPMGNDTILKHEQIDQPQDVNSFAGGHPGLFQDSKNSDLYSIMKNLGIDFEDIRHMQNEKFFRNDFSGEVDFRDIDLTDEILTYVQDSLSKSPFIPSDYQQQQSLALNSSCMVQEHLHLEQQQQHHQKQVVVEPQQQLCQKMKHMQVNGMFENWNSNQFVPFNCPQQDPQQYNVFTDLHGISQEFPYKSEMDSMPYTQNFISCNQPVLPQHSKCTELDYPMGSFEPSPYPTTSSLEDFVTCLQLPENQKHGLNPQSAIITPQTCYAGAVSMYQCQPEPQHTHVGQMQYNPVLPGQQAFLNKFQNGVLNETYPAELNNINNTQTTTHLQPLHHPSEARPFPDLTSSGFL
Method in brief: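 Cell line HG2L7.5c1 (human hepatoma, 20× DRE-luc). Plated, 5 h 37C, compound/DMSO added, 24 h 37C. CellTiter-Fluor 30 min 37C → fluorescence; then ONE-Glo 30 min RT → luminescence.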

[5] = qHTS assay to identify small molecule that activate the aryl hydrocarbon receptor (AhR) signaling pathway - cell viability counter screen (AID 743086); settings: HepG2-AhR-luc viability, CellTiter-Fluor, 24 h; series mostly up to 70.3 µM;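 note: HepG2 liver cells carrying the AhR DRE luciferase reporter; nearly all actives have a fitted effect of over 45% in size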
Method in brief: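 HepG2-AhR-luc (HG2L7.5c1) cells, 4000/well, treated 24 h at 37 C with compound; viability measured as CellTiter-Fluor fluorescence after 30 min in the same wells as the luciferase read.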

[6] = biological target: Peroxisome proliferator-activated receptor gamma (Homo sapiens) (UniProt P37231); assay: qHTS assay to identify small molecule antagonists of the peroxisome proliferator-activated receptor gamma (PPARg) signaling pathway (AID 743191; calls by dose curve; note: nearly all actives have a fitted effect of over 30% in size); settings: HEK293H PPARg-UAS-bla, beta-lactamase ratio, antagonist, 17 h; series mostly up to 62.6 µM
Peroxisome proliferator-activated receptor gamma (Homo sapiens), sequence (P37231 whole entry, looked up): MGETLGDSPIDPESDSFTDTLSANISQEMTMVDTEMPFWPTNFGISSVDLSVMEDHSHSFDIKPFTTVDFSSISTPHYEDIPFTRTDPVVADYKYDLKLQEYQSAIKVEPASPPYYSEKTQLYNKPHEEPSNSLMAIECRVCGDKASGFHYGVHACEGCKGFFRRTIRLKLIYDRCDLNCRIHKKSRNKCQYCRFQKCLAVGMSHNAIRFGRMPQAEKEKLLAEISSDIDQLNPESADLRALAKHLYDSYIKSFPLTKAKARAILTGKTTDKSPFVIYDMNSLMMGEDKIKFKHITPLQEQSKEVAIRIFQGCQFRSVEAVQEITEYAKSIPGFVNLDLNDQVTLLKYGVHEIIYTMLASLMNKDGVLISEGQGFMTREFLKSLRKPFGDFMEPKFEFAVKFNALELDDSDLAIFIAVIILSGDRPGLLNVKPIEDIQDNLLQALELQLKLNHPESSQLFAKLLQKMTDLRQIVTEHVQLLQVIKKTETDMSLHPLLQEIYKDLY
Method in brief: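 GeneBLAzer PPARg UAS-bla HEK293H cells, 5 h post-plating, exposed to compounds 17 h at 37C. LiveBLAzer B/G FRET substrate added for 1 h at room temperature; beta-lactamase reporter read by fluorescence intensity.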

[7] = qHTS assay to identify small molecule antagonists of the peroxisome proliferator-activated receptor gamma (PPARg) signaling pathway - cell viability counter screen (AID 743194); settings: PPARg-bla HEK293H viability, CellTiter-Glo luminescence, 17 h; Potency: co-treated with 50 nM rosiglitazone unless noted; series mostly up to 62.6 µM; note: nearly all actives have a fitted effect of over 55% in size
Method in brief: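 Cytotoxicity counter screen in PPARg-bla HEK293H cells, same wells as reporter assay. Compounds plus 50 nM rosiglitazone (final) for 17 h at 37 C, then viability read by CellTiter-Glo luminescence.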

[8] = qHTS assay for small molecule agonists of the antioxidant response element (ARE) signaling pathway - cell viability counter screen (AID 743203; calls by dose curve; note: nearly all actives have a fitted effect of over 55% in size); settings: ARE-bla HepG2 viability, CellTiter-Glo luminescence, 16 h; series mostly up to 73.3 µM
Method in brief: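 HepG2 cells carrying ARE-driven beta-lactamase; 2,000 cells/well; 5 hrs plating; compound pinned from DMSO; 16 hrs 37C/5% CO2; CellTiter-Glo added; 30 min RT; luminescence.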

[9] = qHTS assay for small molecule activators of the heat shock response signaling pathway - cell viability counter screen (AID 743209); settings: HSE-bla HeLa viability, CellTiter-Glo luminescence, 5 h; series mostly up to 62.6 µM; note: nearly all actives have a fitted effect of over 50% in size
Method in brief: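 Luminescence from CellTiter-Glo, added after the beta-lactamase FRET read, gave the viability signal. Cells were HSE-bla HeLa treated with DMSO-dissolved compounds for 5 h at 37 C following overnight plating.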

[10] = qHTS assay for small molecule activators of the heat shock response signaling pathway (AID 743210; active = well fitted activation curve with a large enough effect in the signal ratio in the repeat runs, with a control signal flat, not every such curve was filed as active; the % refers to the signal ratio;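 note: HeLa cells with beta-lactamase reporter driven by heat shock elements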); settings: HeLa HSE-bla reporter, beta-lactamase ratio, 5 h; series mostly up to 62.6 µM
Method in brief: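 Quantitative high-throughput format using an engineered HeLa line in which heat shock response elements drive beta-lactamase; after 5 h with compound, cells received a B/G FRET substrate and fluorescence was read.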

[11] = qHTS assay to identify small molecule agonists of the peroxisome proliferator-activated receptor delta (PPARd) signaling pathway - cell viability counter screen (AID 743211); settings: PPARd-bla HEK293H viability, CellTiter-Glo luminescence, 17 h; series mostly up to 62.6 µM; note: nearly all actives have a fitted effect of over 55% in size; note: potency is the fitted concentration of half-maximal effect
Method in brief: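 HEK293H PPARd-bla, 3000 cells/well; 5 h preincubation 37C/5% CO2; cpd in DMSO, 17 h 37C; B/G FRET substrate 2 h RT; CellTiter-Glo 30 min RT, luminescence.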

[12] = test system: thyroid hormone receptor (rat, GH3 cells); assay: qHTS assay to identify small molecule agonists of the thyroid receptor (TR) signaling pathway (AID 743066; calls by dose curve); settings: GH3.TRE-Luc cells, TR agonist luciferase, 24 h; series mostly up to 83.9 µM
[13] = qHTS assay for small molecule agonists of the antioxidant response element (ARE) signaling pathway (AID 743202; active = well fitted activation curve with a large enough effect in the signal ratio in the repeat runs, not every such curve was filed as active; the % refers to the signal ratio; note: potency is the fitted concentration of half-maximal effect); settings: HepG2 ARE-bla reporter, beta-lactamase FRET, 16 h; series mostly up to 73.3 µM
Method in brief: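 Agonist mode reporter screen: HepG2 cells with ARE-controlled beta-lactamase are incubated with test compounds for 16 h at 37 C, and beta-lactamase activity is measured as fluorescence of cleaved B/G FRET substrate.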

[14] = qHTS assay to identify small molecule antagonists of the thyroid receptor (TR) signaling pathway (AID 743065); settings: GH3.TRE-Luc, T3-stimulated luciferase inhibition, 23.5 h; series mostly up to 70.3 µM; note: nearly all actives have a fitted effect of over 55% in size; note: potency is the fitted concentration of half-maximal effect
Method in brief: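 GH3.TRE-Luc rat pituitary cells (two TREs driving luciferase) were dosed with compound, then stimulated with 1 nM T3 (final) for 23.5 h at 37 C. ONE-Glo luminescence was the read-out, with CellTiter-Fluor fluorescence as the cytotoxicity counter-screen.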

[15] = qHTS assay to identify small molecule antagonists of the estrogen receptor alpha (ER-alpha) signaling pathway using the BG1 cell line (AID 743080; calls by dose curve;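 note: BG1 cells stimulated with 17beta-estradiol alongside compound; nearly all actives have a fitted effect of over 25% in size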); settings: BG1Luc4E2 ERE-luciferase antagonist mode, luminescence; activity change, negative = inhibition: at 70.3 µM (top of the series) unless noted
Method in brief: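 BG1-Luc-4E2 cells (endogenous full-length ER-alpha, 4xERE luciferase) hormone-starved 5 days in charcoal-stripped FBS, plated 4,000/well for 24 h, then compound plus 17beta-estradiol for 21.5 h at 37 C; ONE-Glo luminescence read.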

[16] = biological target: Peroxisome proliferator-activated receptor delta (Homo sapiens) (UniProt Q03181); assay: qHTS assay to identify small molecule agonists of the peroxisome proliferator-activated receptor delta (PPARd) signaling pathway (AID 743212; calls by dose curve); settings: HEK293H PPARd-UAS-bla, beta-lactamase FRET ratio, 17 h; series mostly up to 62.6 µM
Peroxisome proliferator-activated receptor delta (Homo sapiens), sequence (Q03181 whole entry, looked up): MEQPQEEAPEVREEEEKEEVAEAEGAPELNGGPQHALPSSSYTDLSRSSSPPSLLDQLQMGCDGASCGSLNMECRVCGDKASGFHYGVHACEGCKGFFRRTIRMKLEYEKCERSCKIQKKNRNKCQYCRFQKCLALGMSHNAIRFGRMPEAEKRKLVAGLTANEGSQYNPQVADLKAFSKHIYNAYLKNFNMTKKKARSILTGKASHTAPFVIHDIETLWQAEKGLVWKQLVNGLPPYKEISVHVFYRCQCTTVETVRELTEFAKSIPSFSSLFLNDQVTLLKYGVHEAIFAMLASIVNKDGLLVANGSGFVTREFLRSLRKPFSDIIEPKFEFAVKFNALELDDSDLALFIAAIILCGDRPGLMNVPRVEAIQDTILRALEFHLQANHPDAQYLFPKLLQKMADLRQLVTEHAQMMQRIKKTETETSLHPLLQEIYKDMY
Method in brief: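 Quantitative high-throughput agonist screen in a HEK293H beta-lactamase reporter line under UAS control. Compounds in DMSO, at 37 C. Fluorescence read after 2 h with FRET substrate at room temperature.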

[17] = biological target: Estrogen receptor (Homo sapiens) (UniProt P03372); assay: qHTS assay to identify small molecule antagonists of the estrogen receptor alpha (ER-alpha) signaling pathway (AID 743069; active = well fitted curve in the direction sought with a large enough effect in the signal ratio in the repeat runs, not every such curve was filed as active; the % refers to the signal ratio); settings: HEK293 ER-alpha-UAS-bla, beta-lactamase ratio, antagonist mode; series mostly up to 69.4 µM
Estrogen receptor (Homo sapiens), sequence (P03372 whole entry, looked up): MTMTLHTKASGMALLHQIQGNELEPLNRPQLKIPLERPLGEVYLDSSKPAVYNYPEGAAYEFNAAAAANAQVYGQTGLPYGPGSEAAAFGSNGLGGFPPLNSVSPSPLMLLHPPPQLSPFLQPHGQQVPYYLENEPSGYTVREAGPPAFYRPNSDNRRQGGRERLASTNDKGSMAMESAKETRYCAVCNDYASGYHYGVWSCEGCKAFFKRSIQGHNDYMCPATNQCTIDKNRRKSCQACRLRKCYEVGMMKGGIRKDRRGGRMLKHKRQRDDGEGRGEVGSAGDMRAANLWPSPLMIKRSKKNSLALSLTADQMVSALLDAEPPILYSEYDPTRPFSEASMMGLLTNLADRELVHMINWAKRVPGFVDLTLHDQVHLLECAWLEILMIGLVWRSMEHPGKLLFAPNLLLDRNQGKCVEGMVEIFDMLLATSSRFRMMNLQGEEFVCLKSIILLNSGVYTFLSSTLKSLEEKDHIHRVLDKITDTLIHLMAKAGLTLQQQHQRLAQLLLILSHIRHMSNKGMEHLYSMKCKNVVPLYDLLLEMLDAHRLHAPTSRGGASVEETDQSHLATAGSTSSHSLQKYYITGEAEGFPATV
Method in brief: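 Reporter cells (ER-alpha-bla, HEK293 background) are conditioned overnight in stripped-serum medium (2% charcoal-stripped FBS). Compound and 17beta-estradiol exposure runs 18 hr at 37C, 5% CO2.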

[18] = biological target: Estrogen receptor (Homo sapiens) (UniProt P03372); assay: qHTS assay to identify small molecule agonists of the estrogen receptor alpha (ER-alpha) signaling pathway (AID 743075; calls by dose curve;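 note: HEK293 GripTite cells with ER-alpha and UAS-driven beta-lactamase reporter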); settings: HEK293 ER-alpha-UAS-bla, beta-lactamase FRET ratio, 18 h; series mostly up to 70.1 µM
[19] = biological target: Estrogen receptor (Homo sapiens) (UniProt P03372); assay: qHTS assay to identify small molecule agonists of the estrogen receptor alpha (ER-alpha) signaling pathway using the BG1 cell line (AID 743079); settings: BG1Luc4E2 cells, ERE-luciferase agonist, 22 h; series mostly up to 70.3 µM; note: nearly all actives have a fitted effect of over 20% in size; note: potency is the fitted concentration of half-maximal effect

Compound | Potency [1] | Potency [2] | Potency (Aromatase (Homo sapiens)) | Potency [3] | Potency [4] | Potency [5] | Potency [6] | Potency [7] | Potency [8] | Potency [9] | outcome [10] | Potency [11] | Potency [12] | Potency [13] | Potency [14] | Potency [15] | outcome [16] | Potency [17] | Potency [18] | Potency [19]
CCn1cc[n+](C)c1C | inactive | inactive | inactive | inactive | inactive | inactive | inactive | inactive | inactive | inactive | inactive | inactive |  |  |  |  |  |  |  | 
CCCCCCCCCCCCOS(=O)(=O)O | inactive | inactive |  | inactive |  | inactive |  | inactive | inactive | inactive |  | 38.9 µM (active) and inactive | inactive | inactive |  |  |  |  |  | 
CCCC[N+]1(C)CCCC1 | inactive | inactive | inactive | inactive |  | inactive |  | inactive | inactive | inactive | inactive | inactive | inactive | inactive | inactive |  |  |  |  | 
CCCCCCn1cc[n+](C)c1 |  | inactive | inactive | inactive | inactive | inactive |  | inactive | inactive | inactive |  | inactive | inactive |  | inactive |  |  |  |  | 
CCCCCCCCn1cc[n+](C)c1 |  | inactive | 34.3 µM (active) and 27.5 µM (active) and 55 µM (active) | inactive | inactive | inactive |  | inactive | inactive | inactive | inactive | inactive | inactive | 4.32 µM (active) and 5.49 µM (active) | 27.3 µM (active) and 54.9 µM (active) |  |  |  |  | 
CC(=O)O | inactive | inactive | inactive | inactive | inactive | inactive |  | inactive | inactive | inactive |  | inactive | inactive | inactive |  |  |  |  |  | 
O=c1nc(O)n(Cl)c(=O)n1Cl | inactive | inactive | inactive | inactive | inactive | inactive | inactive | inactive | inactive | inactive |  | inactive | inactive | inactive |  |  |  |  |  | 
O=[N+]([O-])O | inactive | inactive | inactive | inactive | inactive | inactive |  | inactive | inactive | inactive |  | inactive |  | inactive |  |  |  |  |  | 
CCCn1cc[n+](C)c1 | inactive | inactive | inactive | inactive |  | inactive | inactive | inactive | inactive | inactive | inactive | inactive |  | inactive |  | inactive | inactive |  |  | 
O=P1(N(CCCl)CCCl)NCCCO1 (configuration not stated) | inactive | inactive | inactive | inactive | inactive | inactive | inactive | inactive | inactive | inactive |  | inactive | inactive | inactive |  | inactive | inactive | inactive | inactive | inactive and 27.3 µM (active)
